Among the test systems are SK-MEL-2 melanoma; EKVX NSCLC; SN12C renal; UO-31 renal; TK-10 renal; ACHN renal; CAKI-1 renal; A498 renal; CCRF-CEM leukemia; MOLT-4 leukemia; SR leukemia; RPMI-8226 leukemia; OVCAR-8 ovarian; OVCAR-5 ovarian; SK-OV-3 ovarian; IGROV1 ovarian; OVCAR-3 ovarian; HS 578T breast; NCI/ADR-RES ovarian.
Experiment in all cases: NCI-60 one-dose screen, 48 h (100 = growth as untreated, 0 = no growth, -100 = all killed)
Conditions in all cases: 10 µM unless noted

SMILES strings stand for the structures. This is part of a sample that, as a whole, favours compounds with a hit. Of some 83,000 tested, about 20% had one in any assay.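 Assay: single dose, 48 h. Readout: percent growth (0 = no net growth; negative = cell death). Active: <10.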 Values without a mark were called inactive. Activity calls are given as the source filed them.

For the molecule `O=C(Nc1cccc2ccccc12)c1cc2ccccc2cc1O`, the growth is 20.9% with SK-MEL-2 melanoma; 15% in the assay with EKVX NSCLC; 7.28% (active) with SN12C renal; -19.2% (active) with UO-31 renal; 34.4% in the assay with TK-10 renal; 1.41% (active) with ACHN renal. Moreover, the growth with CAKI-1 renal was -40% (active); with A498 renal, -13.8% (active); in the assay with CCRF-CEM leukemia it was 17.1%; in the assay on MOLT-4 leukemia it was 21.4%; in the assay with SR leukemia, 16%; in the assay with RPMI-8226 leukemia it was 15.1%. Also, the growth is 12.2% with OVCAR-8 ovarian; 105% in the assay with OVCAR-5 ovarian; 0.954% (active) in the assay on SK-OV-3 ovarian; 7.48% (active) in the assay on IGROV1 ovarian; 19.9% in the assay with OVCAR-3 ovarian; 32.2% in the assay with HS 578T breast. The growth in the assay on NCI/ADR-RES ovarian was 4.52% (active).

Regarding `O=C(N/N=C\c1cc(Cl)ccc1O)N/N=C/c1cc(Cl)ccc1O`, the growth with SK-MEL-2 melanoma is 70.6%; in the assay with EKVX NSCLC, 69.4%; in the assay on SN12C renal, 66.8%; in the assay on UO-31 renal, 17.3%; in the assay with TK-10 renal, 55.4%; in the assay with ACHN renal it was 27.5%. The growth with CAKI-1 renal is 60.2%; in the assay with A498 renal, 80.3%; with CCRF-CEM leukemia it was 27.4%; in the assay with MOLT-4 leukemia it was 43.2%; in the assay with SR leukemia, 35.4%; in the assay on RPMI-8226 leukemia, 29.4%. Also, the growth in the assay with OVCAR-8 ovarian is 43.4%; in the assay with OVCAR-5 ovarian it was 75.6%; in the assay on SK-OV-3 ovarian it was 73.7%; with IGROV1 ovarian, 49.1%; with OVCAR-3 ovarian, 10.2%; in the assay with HS 578T breast it was 34.6%. Moreover, the growth in the assay on NCI/ADR-RES ovarian was 16%.

As for `O=C(Nc1ccc(C(=O)/C=C/c2ccc(N3CCOCC3)cc2)cc1)Nc1ccc([N+](=O)[O-])cc1`, the growth is 97.6% in the assay on SK-MEL-2 melanoma; 112% in the assay with EKVX NSCLC; 97% in the assay on SN12C renal; 83.5% in the assay with UO-31 renal; 88.5% with TK-10 renal; 94.4% in the assay on ACHN renal. Further, the growth was 82.6% in the assay on CAKI-1 renal; 5.47% (active) in the assay on A498 renal; 84.4% in the assay on CCRF-CEM leukemia; 66.2% with MOLT-4 leukemia; 94.1% with SR leukemia; 77% in the assay on RPMI-8226 leukemia. In addition, the growth was 92.4% with OVCAR-8 ovarian; 94.4% with OVCAR-5 ovarian; 90.5% with SK-OV-3 ovarian; 72.5% with IGROV1 ovarian; 93.9% in the assay with OVCAR-3 ovarian; 111% with HS 578T breast. Further, in the assay with NCI/ADR-RES ovarian, the growth was 98.5%.

Turning to `CC1(C)CC[C@]2(C(N)=O)CC[C@]3(C)C(=CC[C@@H]4[C@@]5(C)C/C(=C/c6ccncc6)C(=O)C(C)(C)[C@@H]5CC[C@]43C)[C@@H]2C1`, the growth with SK-MEL-2 melanoma was -86% [100 µM] (active); in the assay on EKVX NSCLC, -52.8% [100 µM] (active); in the assay with SN12C renal, -78.1% [100 µM] (active); in the assay with UO-31 renal it was -98.1% [100 µM] (active); in the assay on TK-10 renal, -89.5% [100 µM] (active); in the assay with ACHN renal it was -82.5% [100 µM] (active). The growth with CAKI-1 renal was -58.3% [100 µM] (active); in the assay on A498 renal, -80.4% [100 µM] (active); in the assay on CCRF-CEM leukemia, -10% [100 µM] (active); with MOLT-4 leukemia, -13.6% [100 µM] (active); with SR leukemia, 2.61% [100 µM] (active); in the assay with RPMI-8226 leukemia, -29.1% [100 µM] (active). In addition, the growth is -28.6% [100 µM] (active) with OVCAR-8 ovarian; -81.9% [100 µM] (active) with OVCAR-5 ovarian; -45.7% [100 µM] (active) in the assay with SK-OV-3 ovarian; -72.3% [100 µM] (active) in the assay with IGROV1 ovarian; -69.5% [100 µM] (active) with OVCAR-3 ovarian; -22.1% [100 µM] (active) in the assay on HS 578T breast. Further, the growth in the assay on NCI/ADR-RES ovarian was -48% [100 µM] (active).

For `O=[N+]([O-])c1cc(CCl)ccc1OCCBr`, the growth in the assay with SK-MEL-2 melanoma was 106%; with EKVX NSCLC, 104%; with SN12C renal it was 99.7%; with UO-31 renal, 80.8%; with TK-10 renal it was 101%; in the assay on ACHN renal, 107%. The growth in the assay with CAKI-1 renal is 92%; in the assay with A498 renal, 91.9%; in the assay with CCRF-CEM leukemia it was 86.6%; with MOLT-4 leukemia it was 109%; with SR leukemia, 102%; with RPMI-8226 leukemia it was 93.5%. The growth in the assay on OVCAR-8 ovarian is 101%; in the assay on OVCAR-5 ovarian it was 108%; in the assay on SK-OV-3 ovarian, 102%; in the assay with IGROV1 ovarian, 107%; with OVCAR-3 ovarian it was 105%; with HS 578T breast, 108%. For the same molecule, in the assay with NCI/ADR-RES ovarian, the growth was 110%.

For the molecule `O=C(Nc1cccc2cccnc12)c1cc(C(=O)c2ccc(Cl)cc2)n2ccc(-c3ccncc3)cc12`, the growth was 112% with SK-MEL-2 melanoma; 107% in the assay with EKVX NSCLC; 101% in the assay with SN12C renal; 81.4% with UO-31 renal; 108% with TK-10 renal; 99.7% in the assay on ACHN renal. Moreover, the growth in the assay on CAKI-1 renal is 83.4%; in the assay on A498 renal it was 90.5%; in the assay with CCRF-CEM leukemia, 115%; in the assay with MOLT-4 leukemia it was 129%; with SR leukemia, 125%; in the assay with RPMI-8226 leukemia, 103%. In addition, the growth in the assay on OVCAR-8 ovarian is 97.8%; with OVCAR-5 ovarian, 98.9%; in the assay on SK-OV-3 ovarian, 92.1%; with IGROV1 ovarian it was 89.1%; in the assay on OVCAR-3 ovarian it was 111%; with HS 578T breast, 89.6%. The growth in the assay with NCI/ADR-RES ovarian is 105%.

The values above are taken from PubChem BioAssay (NCI).
